According to ChEMBL document CHEMBL3988442, “University of Dundee, Small-Polar-MMV Screening Library” (2021):
For some assays here: Measured potencies and affinities stand elsewhere.

Columns and labels:
Parameters in all cases: scale not given: direction of the effect not stated beside the values
[1] = biological target: Protein translocase subunit SecA (Escherichia coli (strain K12)) (UniProt P10408); assay: Assay to Identify E. coli SecA ATPase Inhibitors; assay type: functional; conditions: 30 µM
Chain of Protein translocase subunit SecA (Escherichia coli (strain K12)) (P10408 whole entry): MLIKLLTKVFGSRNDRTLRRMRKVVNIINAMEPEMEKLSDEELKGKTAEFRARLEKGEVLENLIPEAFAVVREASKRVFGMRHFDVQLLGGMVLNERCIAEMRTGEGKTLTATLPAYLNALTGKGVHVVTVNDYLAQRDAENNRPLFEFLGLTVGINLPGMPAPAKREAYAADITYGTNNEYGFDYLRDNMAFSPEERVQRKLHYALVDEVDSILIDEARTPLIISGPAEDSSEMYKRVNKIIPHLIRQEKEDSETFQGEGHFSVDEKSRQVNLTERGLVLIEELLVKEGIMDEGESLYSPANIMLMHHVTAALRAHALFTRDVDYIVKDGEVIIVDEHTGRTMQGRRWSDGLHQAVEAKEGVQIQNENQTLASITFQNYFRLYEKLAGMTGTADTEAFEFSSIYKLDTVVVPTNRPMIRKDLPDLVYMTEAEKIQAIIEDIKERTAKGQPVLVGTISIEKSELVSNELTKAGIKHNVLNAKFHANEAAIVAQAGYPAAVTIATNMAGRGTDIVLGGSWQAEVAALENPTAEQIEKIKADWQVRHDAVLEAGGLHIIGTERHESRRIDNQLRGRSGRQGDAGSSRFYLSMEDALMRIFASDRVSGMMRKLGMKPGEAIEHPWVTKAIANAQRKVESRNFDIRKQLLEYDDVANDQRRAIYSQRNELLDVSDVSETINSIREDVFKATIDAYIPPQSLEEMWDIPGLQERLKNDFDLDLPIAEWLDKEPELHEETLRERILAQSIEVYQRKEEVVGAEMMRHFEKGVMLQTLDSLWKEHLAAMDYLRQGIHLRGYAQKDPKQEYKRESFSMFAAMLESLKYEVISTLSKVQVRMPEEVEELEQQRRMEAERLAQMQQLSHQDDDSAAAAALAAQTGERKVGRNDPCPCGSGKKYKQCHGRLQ

[2] = biological target: T1, Ubiquitin-activating enzyme e1, putative (Leishmania donovani (strain BPK282A1)) (UniProt E9BSI1); assay: Leishmania donovani Ubiquitin Activating Enzyme (LdE1); assay type: functional; conditions: 30 µM
T1 sequence (whole entry): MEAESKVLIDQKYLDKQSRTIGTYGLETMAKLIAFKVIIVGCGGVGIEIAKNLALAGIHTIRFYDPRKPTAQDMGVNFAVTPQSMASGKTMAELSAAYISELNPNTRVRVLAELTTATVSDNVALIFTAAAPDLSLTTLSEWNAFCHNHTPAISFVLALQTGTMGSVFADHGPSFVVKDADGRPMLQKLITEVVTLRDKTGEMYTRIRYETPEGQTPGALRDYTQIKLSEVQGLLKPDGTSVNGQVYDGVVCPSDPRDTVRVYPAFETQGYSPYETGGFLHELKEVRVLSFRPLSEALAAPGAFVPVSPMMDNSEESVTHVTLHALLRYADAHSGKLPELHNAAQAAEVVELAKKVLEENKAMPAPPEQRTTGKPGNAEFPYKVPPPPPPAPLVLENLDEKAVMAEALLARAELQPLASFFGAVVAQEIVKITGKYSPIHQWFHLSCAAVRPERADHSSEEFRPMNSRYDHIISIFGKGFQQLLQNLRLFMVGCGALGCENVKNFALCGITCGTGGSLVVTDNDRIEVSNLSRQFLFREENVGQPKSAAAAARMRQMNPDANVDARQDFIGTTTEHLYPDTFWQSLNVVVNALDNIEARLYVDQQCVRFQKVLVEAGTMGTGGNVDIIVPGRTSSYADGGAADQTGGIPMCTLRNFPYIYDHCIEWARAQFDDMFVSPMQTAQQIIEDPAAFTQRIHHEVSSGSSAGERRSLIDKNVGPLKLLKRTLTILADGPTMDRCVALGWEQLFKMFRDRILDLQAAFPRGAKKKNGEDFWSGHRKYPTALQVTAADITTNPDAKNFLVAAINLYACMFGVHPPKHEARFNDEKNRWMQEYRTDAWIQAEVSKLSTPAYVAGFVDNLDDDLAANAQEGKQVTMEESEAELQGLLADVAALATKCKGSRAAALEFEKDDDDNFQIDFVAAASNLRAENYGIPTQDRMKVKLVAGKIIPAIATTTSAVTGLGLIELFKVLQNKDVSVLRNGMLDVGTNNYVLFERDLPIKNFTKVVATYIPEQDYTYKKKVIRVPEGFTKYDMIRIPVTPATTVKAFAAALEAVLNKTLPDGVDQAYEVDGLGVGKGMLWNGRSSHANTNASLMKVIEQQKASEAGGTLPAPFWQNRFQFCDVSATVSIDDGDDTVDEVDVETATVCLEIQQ

[3] = biological target: AMP-activated protein kinase, AMPK (Homo sapiens) (UniProt P54646+O43741+P54619+Q9UGJ0+Q9Y478+Q13131+Q9UGI9); assay: AMP-dependent Kinase enzyme assay. An in vitro enzyme assay that detects ADP turnover that is directly proportional to AMPK activity. This uses naive AMPK that is activated during the assay with MK-8722; assay type: functional; conditions: 30 µM
[4] = biological target: Sialic acid-binding Ig-like lectin 9 (Homo sapiens) (UniProt Q9Y336); assay: Hs-Siglec9 ALPHAscreen SOP 20170721; conditions: 10 µM
Chain of Sialic acid-binding Ig-like lectin 9 (Homo sapiens) (Q9Y336 whole entry): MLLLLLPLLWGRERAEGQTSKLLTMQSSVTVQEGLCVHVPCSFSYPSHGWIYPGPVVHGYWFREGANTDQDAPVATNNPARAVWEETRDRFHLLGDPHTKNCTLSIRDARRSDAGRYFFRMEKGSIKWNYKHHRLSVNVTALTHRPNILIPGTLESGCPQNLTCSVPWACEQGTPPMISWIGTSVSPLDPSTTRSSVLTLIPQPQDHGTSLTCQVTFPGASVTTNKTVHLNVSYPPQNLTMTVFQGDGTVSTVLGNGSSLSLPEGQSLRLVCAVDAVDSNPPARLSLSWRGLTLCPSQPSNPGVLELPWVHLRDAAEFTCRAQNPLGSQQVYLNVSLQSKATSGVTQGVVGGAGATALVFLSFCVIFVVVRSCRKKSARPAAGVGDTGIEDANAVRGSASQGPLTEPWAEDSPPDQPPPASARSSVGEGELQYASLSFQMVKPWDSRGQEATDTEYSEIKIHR

Trypanosoma cruzi = assay: Trypanosoma cruzi phosphomannomutase and mannose-1-phosphate guanylyltransferase assay; assay type: functional; conditions: 10 µM
[5] = biological target: T2, Arginase-2, mitochondrial (Homo sapiens) (UniProt P78540); assay: in vitro enzyme assay to detect the production of urea directly proportional to the activity of Arginase II; assay type: functional; conditions: 33.3 µM; further: in the data most compounds retested in dose-response had high values
T2 sequence (whole entry): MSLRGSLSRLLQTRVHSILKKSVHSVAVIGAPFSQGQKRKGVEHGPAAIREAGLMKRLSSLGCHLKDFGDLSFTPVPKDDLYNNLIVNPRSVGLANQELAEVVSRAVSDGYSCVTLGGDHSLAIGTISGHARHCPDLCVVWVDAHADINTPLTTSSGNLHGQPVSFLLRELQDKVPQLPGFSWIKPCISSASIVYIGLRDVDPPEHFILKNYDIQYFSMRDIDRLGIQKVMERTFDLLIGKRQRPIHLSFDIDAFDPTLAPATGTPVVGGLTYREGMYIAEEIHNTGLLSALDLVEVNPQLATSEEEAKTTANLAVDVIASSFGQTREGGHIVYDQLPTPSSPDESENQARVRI

[6] = biological target: T3, Proteasome subunit beta (Trypanosoma cruzi) (UniProt O96673); assay: Trypanosoma cruzi proteasome chymotrypsin-like activity (TcProtChymo) assay.; further: in the data most compounds retested in dose-response had high values; assay type: functional; conditions: 9.37 µM
T3 sequence (whole entry): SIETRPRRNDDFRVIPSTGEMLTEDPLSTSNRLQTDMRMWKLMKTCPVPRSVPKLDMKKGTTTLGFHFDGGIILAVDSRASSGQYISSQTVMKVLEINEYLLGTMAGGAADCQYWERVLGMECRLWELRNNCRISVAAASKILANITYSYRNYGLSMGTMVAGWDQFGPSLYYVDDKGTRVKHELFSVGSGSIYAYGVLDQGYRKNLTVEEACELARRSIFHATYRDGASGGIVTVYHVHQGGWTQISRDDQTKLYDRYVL

Homo sapiens = organism: Homo sapiens; assay: To identify inhibition of the IFN signalling (Jak-Stat) pathway via expression of an eGFP reporter gene under the control of an IFN-stimulated response element (ISRE) containing MxA promoter.; assay type: functional; conditions: 30 µM
[7] = biological target: T4, Tyrosyl-tRNA synthetase, putative (Trypanosoma cruzi (strain CL Brener)) (UniProt Q4DSP6); assay: Trypanosoma cruzi tyrosyl tRNA synthetase (TcYRS) _High Tyrosine SOP; assay type: functional; conditions: 30 µM; further: in the data most compounds retested in dose-response had high values
T4 sequence (whole entry): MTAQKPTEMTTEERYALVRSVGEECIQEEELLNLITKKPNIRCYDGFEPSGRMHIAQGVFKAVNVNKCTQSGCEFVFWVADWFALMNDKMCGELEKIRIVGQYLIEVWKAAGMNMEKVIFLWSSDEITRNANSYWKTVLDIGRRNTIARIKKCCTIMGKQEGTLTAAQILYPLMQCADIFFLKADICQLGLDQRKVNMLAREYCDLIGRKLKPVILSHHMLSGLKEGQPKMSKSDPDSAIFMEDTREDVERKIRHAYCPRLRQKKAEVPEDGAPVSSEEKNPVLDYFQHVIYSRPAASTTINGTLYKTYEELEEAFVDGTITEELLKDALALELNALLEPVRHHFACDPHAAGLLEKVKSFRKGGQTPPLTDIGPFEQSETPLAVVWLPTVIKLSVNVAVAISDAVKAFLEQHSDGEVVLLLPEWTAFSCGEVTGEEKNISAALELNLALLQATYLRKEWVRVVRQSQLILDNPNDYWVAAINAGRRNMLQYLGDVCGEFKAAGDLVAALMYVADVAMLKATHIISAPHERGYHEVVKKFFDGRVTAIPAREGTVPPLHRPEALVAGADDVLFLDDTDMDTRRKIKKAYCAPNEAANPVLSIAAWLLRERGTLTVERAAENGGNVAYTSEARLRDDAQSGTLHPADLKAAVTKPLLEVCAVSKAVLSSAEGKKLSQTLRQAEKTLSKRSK

[8] = biological target: T4, Tyrosyl-tRNA synthetase, putative (Trypanosoma cruzi (strain CL Brener)); assay: Trypanosoma cruzi tyrosyl tRNA synthetase (TcYRS) SOP; assay type: functional; conditions: 30 µM
[9] = biological target: Chromo domain-containing protein 1 (Saccharomyces cerevisiae (strain ATCC 204508 / S288c) (Baker's yeast)) (UniProt P32657); assay: ScCHD-1 Enzyme Inhibition Assay; assay type: functional; conditions: 30 µM; further: in the data most compounds retested in dose-response had high values
Chain of Chromo domain-containing protein 1 (Saccharomyces cerevisiae (strain ATCC 204508 / S288c) (Baker's yeast)) (P32657 whole entry, the tested form may be a part): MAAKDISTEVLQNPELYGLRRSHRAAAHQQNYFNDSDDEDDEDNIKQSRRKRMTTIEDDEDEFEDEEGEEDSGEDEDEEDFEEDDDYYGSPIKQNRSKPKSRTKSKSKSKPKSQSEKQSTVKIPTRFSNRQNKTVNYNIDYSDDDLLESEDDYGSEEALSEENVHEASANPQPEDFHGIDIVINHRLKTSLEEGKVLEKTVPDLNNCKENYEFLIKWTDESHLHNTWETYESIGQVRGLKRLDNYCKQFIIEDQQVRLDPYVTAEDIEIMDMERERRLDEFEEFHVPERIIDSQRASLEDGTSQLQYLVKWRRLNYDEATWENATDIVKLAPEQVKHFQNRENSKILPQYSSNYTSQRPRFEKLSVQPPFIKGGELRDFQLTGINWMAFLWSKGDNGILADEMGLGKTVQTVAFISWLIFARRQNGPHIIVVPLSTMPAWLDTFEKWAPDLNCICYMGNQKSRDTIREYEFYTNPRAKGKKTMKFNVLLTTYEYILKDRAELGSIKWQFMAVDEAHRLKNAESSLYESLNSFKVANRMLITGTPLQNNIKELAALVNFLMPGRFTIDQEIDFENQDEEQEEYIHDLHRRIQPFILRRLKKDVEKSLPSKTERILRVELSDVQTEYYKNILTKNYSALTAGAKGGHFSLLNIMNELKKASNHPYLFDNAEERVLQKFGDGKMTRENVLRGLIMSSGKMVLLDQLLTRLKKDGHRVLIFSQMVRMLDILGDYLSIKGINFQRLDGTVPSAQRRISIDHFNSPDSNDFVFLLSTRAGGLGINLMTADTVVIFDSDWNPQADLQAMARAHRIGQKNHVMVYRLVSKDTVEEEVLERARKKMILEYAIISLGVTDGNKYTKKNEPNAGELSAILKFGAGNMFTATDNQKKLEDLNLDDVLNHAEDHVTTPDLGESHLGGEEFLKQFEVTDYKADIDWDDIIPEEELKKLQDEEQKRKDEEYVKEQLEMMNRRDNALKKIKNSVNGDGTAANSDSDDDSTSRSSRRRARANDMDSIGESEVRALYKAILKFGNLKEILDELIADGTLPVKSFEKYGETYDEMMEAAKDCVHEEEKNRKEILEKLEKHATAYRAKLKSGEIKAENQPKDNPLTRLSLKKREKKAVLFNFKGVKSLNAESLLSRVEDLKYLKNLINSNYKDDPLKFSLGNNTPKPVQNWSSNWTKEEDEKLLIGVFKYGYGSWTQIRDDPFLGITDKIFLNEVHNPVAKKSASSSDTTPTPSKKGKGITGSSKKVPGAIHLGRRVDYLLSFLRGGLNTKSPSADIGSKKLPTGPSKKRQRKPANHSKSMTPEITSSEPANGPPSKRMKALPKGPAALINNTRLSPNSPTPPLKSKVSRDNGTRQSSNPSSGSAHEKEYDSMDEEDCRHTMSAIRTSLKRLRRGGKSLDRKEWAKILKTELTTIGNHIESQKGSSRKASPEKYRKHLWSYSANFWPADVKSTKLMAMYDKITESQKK

SMILES | Percent Effect [1] [%] | Percent Effect [2] [%] | Percent Effect [3] [%] | Percent Effect [4] [%] | Percent Effect (Trypanosoma cruzi) [%] | Percent Effect [5] [%] | Percent Effect [6] [%] | Percent Effect (Homo sapiens) [%] | Percent Effect [7] [%] | Percent Effect [8] [%] | Percent Effect [9] [%]
O=C(NCC(O)c1ccc(F)c(F)c1)c1cccnc1O (configuration not stated) | -0.608 | 13.7 | 1.02 | 2.28 | -0.198 | -4.39 | 24.9 | 3.44 | 10.4 | 21 | -4.53
O=C(COc1coc(CN2CCOCC2)cc1=O)c1ccc(Cl)cc1 | -3.55 | 2.63 | 5.88 | 11 | -2.04 | -11.8 | 12 | 20.8 | -1.06 | 0 | -0.42
CC(=O)N1[C@H](Cn2cncn2)C[C@@H]2CN(S(C)(=O)=O)CC[C@@H]21 | -4.17 | 10.4 | 1.39 | 9.47 | 9.54 | -74.5 | 14.5 | -25.9 | 4.3 | 16.1 | -4.74
O=C(c1cccc2c1OCO2)N1CCCC(n2cccn2)C1 (configuration not stated) | -4.91 | 2.7 | -10.6 | 1.58 | -5.94 | -1.2 | 8.29 | 10.5 | 0.493 | 3.7 | -1.47
COC(=O)C(NC(=O)C(C)C)c1cc(F)ccc1F (configuration not stated) | -3.03 | 10.4 | 3.19 | 15.7 | -2.43 | 7.12 | 3.38 | 22.8 | 2.91 | 9.76 | -4.93
CC1CN=C(N2CCN(C(=O)Nc3nc(-c4ccccc4)ns3)CC2)S1 (configuration not stated) | -9.42 | -5.41 | 7.75 | -5.9 | -2.25 | -3.23 | 3.35 | 38.4 | -2.15 | -6.17 | -0.289
Cc1ccc(C)c(NC(=O)Nc2c[nH]c(=O)[nH]c2=O)c1 | 3.77 | 13 | -1.87 | -3.33 | -4.44 | 11 | 4.7 | 7.57 | 2.12 | 3.85 | -8.57
O=C(NCCN1CCOCC1)c1cc(-c2ccc3c(c2)CCO3)n[nH]1 | -4.45 | 9.33 | 3.38 | -3.18 | 1.57 | -5.11 | 1.48 | -12.9 | 5.29 | 7.69 | -6.47
CNS(=O)(=O)c1cccc(CNc2cc(C(F)(F)F)ccn2)c1 | -7.14 | 5.41 | 12.6 | -1.96 | -6.13 | 5.21 | 0.54 | 38.2 | 4.43 | 3.7 | -1.45
CN(CCc1ccccn1)S(=O)(=O)N1CCCC1c1ccco1 (configuration not stated) | 0.19 | 16.2 | 2.74 | -10.8 | -9.94 | 4.25 | 13.1 | 17.6 | 6.93 | 11 | -5.75
Cc1cc(=O)n(CC(=O)Nc2ccc(C(N)=O)cc2)nc1C | -0.496 | 0 | -2.6 | 15.7 | 3.67 | 0.952 | 11.6 | 4.44 | 1.59 | 9.76 | -0.0727
CC[C@@]1(O)CCN(C(=O)c2ccc(-c3cccc(F)c3)cc2)C[C@H]1O | -2.8 | 4.17 | -2.66 | -8.29 | -3.6 | 0.883 | 13.3 | 16.4 | 2.1 | 10.3 | -3.01
COc1c(C)cnc(CSc2nnc(C)s2)c1C | -4.15 | 5.33 | -1.7 | 12.8 | 6.33 | 8.33 | 4.53 | 6.59 | 1.64 | 6.17 | -14.7
Cc1c(C2CCCN(C(=O)Cc3ccccn3)C2)n2c(nc1=O)CCC2 (configuration not stated) | -4 | 12.2 | 4.92 | -3.29 | -5.53 | 0.696 | 15.3 | 14.5 | 6.45 | 6.49 | -11.6
COCCN1CC[C@H](O)[C@@H]1Cc1ccccc1 | -2.09 | 12 | -0.98 | 0.93 | 0.786 | 6.87 | 20 | 22.1 | 5.29 | 7.69 | -4.88
CN(C)CC(=O)N1CCOCC2(C1)CN(c1ccccc1)C(=O)CO2 (configuration not stated) | 1.58 | 8 | 11.2 | -1.53 | -4.05 | -56.8 | 3.08 | -9.58 | 5.21 | -22.5 | -7.95
Cc1nc(C)n(CC2CCCN2Cc2nc(-c3cccs3)no2)n1 (configuration not stated) | -2.92 | -7.89 | 1.44 | 6.54 | -0.188 | 2.3 | 6.85 | 17.8 | 5.39 | 12.2 | 1.98
CC(C)c1nc(CN2CCCCC2)cs1 | -4.24 | -5.2 | 15.4 | 0.118 | -0.686 | -0.632 | -1.54 | 47.1 | -2.86 | -2.35 | 0.144
CN(C)C(=O)C1(CCCc2ccncc2)CCCN1 (configuration not stated) | -1.15 | 23 | -1.94 | -4.7 | 0 | -3.48 | 26.1 | 4.91 | 5.38 | 14.3 | -22.2
CC(C)Sc1ncccc1C(=O)NCc1ccc(CS(C)(=O)=O)cc1 | -4.04 | 13.9 | 0.323 | -3.32 | -1.74 | 4.09 | 18 | 18.1 | 4.17 | 5.06 | -15.6
O=C(NCCCn1cncn1)NCC(c1ccccc1)N1CCCC1 (configuration not stated) | -4.8 | 2.6 | -5.77 | -8.15 | 5.58 | -2.32 | 14.6 | 6.64 | 3.81 | 2.35 | -23.6
COc1cc(CNCCc2nc(C)cs2)cc2c1OCCO2 | -2.37 | 5.26 | 1.5 | 15.7 | -1.13 | -3.06 | 12.5 | 10.1 | 4.41 | 12.2 | -7.14
